Screening data from PubChem BioAssay.
This is a sample that favours compounds with a hit; in the whole collection about 28% have one here.
CYP2C9 inhib: blockers of cytochrome P450 2C9 activity – biochemical, luminescence, ADME assay, primary screen; P11712; CYP2C9 Supersomes, luciferin-H conversion; inhibition, % at 5 µM; hit rate 20% among 96,000; AID 777, 2007;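 active means blocking of liver enzyme CYP2C9 beyond about 50% at 5 µM, limit read from the data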
CYP2C19 inhib: blockers of cytochrome P450 2C19 activity – biochemical, luminescence, ADME assay, primary screen. P33261. CYP2C19 Supersomes, luciferin-H EGE luminescence, 30 min. inhibition, % at 5 µM. hit rate 21% among 96,000. AID 778, 2007;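 active means CYP2C19 inhibition above a set limit at 5 µM in the primary screen, cut at about 50% in these data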;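 further: plate controls were negative control wells for no effect and 2.5 mM tranylcypromine positive control for full effect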
Target sequence (P33261 whole entry, looked up): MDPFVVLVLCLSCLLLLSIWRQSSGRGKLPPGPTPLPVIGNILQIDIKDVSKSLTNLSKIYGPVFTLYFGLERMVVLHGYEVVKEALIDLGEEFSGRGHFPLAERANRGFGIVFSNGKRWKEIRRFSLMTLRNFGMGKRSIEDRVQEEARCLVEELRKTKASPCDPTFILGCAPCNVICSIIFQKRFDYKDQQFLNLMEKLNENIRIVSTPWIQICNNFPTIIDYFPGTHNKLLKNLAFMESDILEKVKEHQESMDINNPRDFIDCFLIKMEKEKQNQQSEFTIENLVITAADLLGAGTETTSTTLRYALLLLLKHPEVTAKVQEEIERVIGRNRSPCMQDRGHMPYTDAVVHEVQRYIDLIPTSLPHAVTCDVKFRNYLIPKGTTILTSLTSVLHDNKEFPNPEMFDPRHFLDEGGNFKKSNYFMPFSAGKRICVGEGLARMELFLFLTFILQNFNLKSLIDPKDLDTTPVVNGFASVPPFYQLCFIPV
CYP2C9 act: human CYP2C9 activators, primary screen, biochemical, luminescence. Cytochrome P450 2C9 (Homo sapiens), P11712. recombinant CYP2C9, luciferin-H conversion; active compounds read high; factor 1 = untreated enzyme, 0 = blocked. activation factor at 5 µM. hit rate 1.4% among 96,000. AID 1024, 2008;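 active means activation factor of 2 or more for CYP2C9 at a 5 µM dose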;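 further: 0 = sulfaphenazole-blocked wells and 1 = vehicle-only wells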
CYP2C19 act: human CYP2C19 activators, primary screen, biochemical, luminescence. Cytochrome P450 2C19 (Homo sapiens), P33261. recombinant CYP2C19, luciferin-H EGE luminescence; active compounds read high; 0 = fully inhibited enzyme, 1 = untreated enzyme. activation factor at 5 µM. 96,000 tested, under 10 active. AID 1025, 2008;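 active means activation factor of at least 2 at 5 µM in the primary screen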;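 further: 0 = wells with 2.5 mM tranylcypromine and 1 = vehicle-only wells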
D1 mod: D1 CRE-luciferase signal change, two-sided – cell-based, HEK293 D1, dopamine EC30, D1 allosteric modulator project, primary screen | D(1A) dopamine receptor (Homo sapiens), P21728 | dopamine EC30 potentiation; actives deviate in either direction | B-score at 10 µM | hit rate 5.9% among 58,000 | AID 641, 2007;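 active means luminescence count or its row- and column-corrected plate score outside the 99.7% band of the plate's sample wells, on either side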
DAT uptake mod: changed hDAT dopamine uptake under cocaine IC80, either direction, primary screen, cocaine antagonist project, cell-based, LLC-PK1 hDAT, [14C]-dopamine uptake, MLSMR. Sodium-dependent dopamine transporter (Homo sapiens), Q01959. hit rate 1.3% among 110,000. AID 449768, 2010. LLC-PK1 hDAT cells, [14C]-dopamine uptake with cocaine IC80; actives deviate in either direction. B-score at 10 µM;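 active means Z score or B-score, a plate-position-corrected score, falls beyond the plate's 99.7% confidence bounds, in either direction; inactive means both scores lie inside the 99.7% bounds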;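 further: scored against the spread of the other compound wells on the same plate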
An asterisk follows results filed as active; · = no result shown.

SMILES | CYP2C9 inhib | CYP2C19 inhib | CYP2C9 act | CYP2C19 act | D1 mod | DAT uptake mod
CSc1nc(SCC(=O)NCc2ccco2)c2c3c(sc2n1)CN(C)CC3 | · | · | · | · | -0.0025 | -0.78
c1cc2c(cc1Oc1nc(N3CCOCC3)nc(N3CCOCC3)n1)OCO2 | -11 | -5 | 1.1 | 1.1 | 3.2 | 0.83
COC(=O)CCC(=O)c1oc2ccccc2c1N | 35 | 84* | 0.7 | 0.2 | 1.6 | -0.58
CCOC(=O)c1cc(-c2ccccc2)nn1CC1CC(c2cccnc2)=NO1 (stereo not given) | · | · | · | · | · | -0.61
CC1CN(C(=O)CN2C(=O)c3ccccc3S2(=O)=O)CC(C)O1 (stereo not given) | 18 | 14 | 0.8 | 0.9 | -0.97 | -0.82
Cn1c2c(c(=O)n(C)c1=O)C(c1cccc(Br)c1)C1C(=O)c3ccccc3C1=N2 (stereo not given) | · | · | · | · | -0.89 | ·
Cc1ccc(Nc2c([N+](=O)[O-])c(=O)n(C)c3ccccc23)cc1C | -19 | 64* | 1.2 | 0.4 | · | -0.027
O=S(=O)(NCC(c1ccccc1)N1CCNCC1)c1ccc(Cl)cc1 (stereo not given) | 5 | 60* | 0.9 | 0.4 | -0.64 | -0.084
CCCCn1c(SCC(=O)Nc2ccc(OC)cc2)nc2ccc(N3CCOCC3)cc2c1=O | 100* | 84* | 0 | 0.2 | 2 | 0.44
O=C(c1cc2ccccc2oc1=O)N1CCSC1c1ccco1 (stereo not given) | -155 | 56* | 2.5* | 0.4 | -0.2 | -0.73
O=C(Cn1c(-c2cscn2)nc2ccccc21)Nc1ccccc1F | 11 | 45 | 0.9 | 0.5 | · | 0.58
CS(=O)(=O)N(CC(=O)Nc1ccccc1C(=O)NCc1ccco1)c1ccc2c(c1)OCCO2 | 91* | 37 | 0.1 | 0.6 | · | 0.047
CCOC(=O)C1CCN(Cc2cnc(Oc3ccc(OC)cc3)s2)CC1 | 12 | 8 | 0.9 | 0.9 | · | -1.4
CCOC(=O)C1=C(Cn2ccc(C(F)(F)F)n2)NC(=O)NC1c1ccc2c(c1)OCO2 (stereo not given) | 65* | 72* | 0.3 | 0.3 | -0.65 | 0.21
c1ccc2c(c1)ccc1nnc(SCc3ccc4c(c3)OCCO4)n12 | 2 | 27 | 1 | 0.7 | · | 0.4
c1ccc(-c2ccc(-c3nc(-c4ccncc4)no3)cc2)cc1 | 72* | 80* | 0.3 | 0.2 | · | -0.33
O=C(c1ccco1)N1CCN(c2nc3ccccc3n3nnnc23)CC1 | 47 | 19 | 0.5 | 0.8 | 1.1 | -0.29
Cc1cccc(C)c1OCC(=O)Nc1ncn[nH]1 | 1 | 63* | 1 | 0.4 | -1.3 | 0.72
CCOC(=O)c1[nH]c2ccc(Br)cc2c1NC(=O)CCN1CCCCC1 | 19 | 9 | 0.8 | 0.9 | -0.75 | -0.68
Cn1c2c(c(=O)[nH]c1=O)C(NC(=O)c1ccco1)(C(F)(F)F)C(=O)N2 (stereo not given) | 1 | -2 | 1 | 1 | 0.11 | -0.33
COc1ccc(/C=N\n2nnc3ccccc32)cc1 | 11 | 24 | 0.9 | 0.8 | -3.9* | -1.7
CC1=CCC2C(=O)N(c3ccc(C)cc3)C(=O)C2C1 (stereo not given) | 23 | 64* | 0.8 | 0.4 | · | -0.26
CC1(C)CCC23CC[C@]4(C)C(OC2=O)(C3C1)[C@H]1O[C@H]1C1[C@@]2(C)CC[C@@H](O)C(C)(C)C2CC[C@]14C (stereo not given in full) | · | · | · | · | · | -0.67
CC(=O)N1CCc2cc(S(=O)(=O)NC(CC(C)C)C(=O)Nc3ccc4c(c3)OCCO4)ccc21 (stereo not given) | 59* | 49 | 0.4 | 0.5 | -0.014 | -0.025
Cc1ccc(C(=O)Oc2cccc(NC(=O)c3ccco3)c2)cc1S(=O)(=O)N1CCC(C)CC1 | 85* | 60* | 0.1 | 0.4 | · | -0.6
SMILES | CYP2C9 inhib | CYP2C19 inhib | CYP2C9 act | CYP2C19 act | D1 mod | DAT uptake mod
C/C=C/C=C/[C@H]1Cc2cc(O)cc(O)c2O1 | · | · | · | · | · | -1.6
CCN(CC)C(=O)c1sc2nc(-c3ccccn3)[nH]c(=O)c2c1C | · | · | · | · | -0.51 | ·
CCn1nnnc1SCC(=O)N1c2ccccc2CCc2ccccc21 | 71* | 91* | 0.3 | 0.1 | -0.072 | -0.039
CCN(CC)c1nc(-c2cccc(OC)c2O)nc2ccccc12 | -9 | 4 | 1.1 | 1 | · | -0.38
CC(=O)c1cc(C(c2csc(C(C)=O)c2)c2csc(C(C)=O)c2)cs1 | · | · | · | · | · | -0.12
CCCCCCCCCC(=O)N/N=C/c1ccc(C)s1 | 74* | 77* | 0.3 | 0.2 | · | 0.94
Cc1nc2nc(-c3ccccc3)cn2nc1C | 24 | 52* | 0.8 | 0.5 | · | 0.17
CC(=O)Nn1cc2c(c1-c1ccccc1)c(=O)n(C)c(=O)n2C | -11 | -5 | 1.1 | 1 | 1.3 | -0.3
CC1=NN(C(=O)c2ccc(C)cc2)C(O)(C(F)(F)OC(F)(F)F)C1 (stereo not given) | 13 | 20 | 0.9 | 0.8 | · | -0.5
Cc1ccc(SCCCCN2C(=O)NC(C)(C)C2=O)cc1 | 77* | 88* | 0.2 | 0.1 | -0.068 | 1.3
CCc1cc2c(=O)n(-c3ccc(C)cc3)cnc2s1 | · | · | · | · | · | 0.042
O=C(c1ccco1)N1CCN(c2ncnc3c2cnn3-c2ccccc2)CC1 | 15 | 27 | 0.8 | 0.7 | -0.28 | 0.77
CC(C)(C)C(=O)COC(=O)CNC(=O)c1ccc(Oc2ccccc2)cc1 | 53* | 22 | 0.5 | 0.8 | · | 1.6
CCN(Cc1ccccc1)C(c1ccc(C)cc1)c1nnnn1C(C)(C)C (stereo not given) | 10 | 27 | 0.9 | 0.7 | · | 0.1
Clc1ccccc1COc1ccccc1-c1nnco1 | 50* | 27 | 0.5 | 0.7 | -1.3 | 0.96
O=S(=O)(c1ccc2oc3ccc(S(=O)(=O)N4CCCCC4)cc3c2c1)N1CCCCC1 | 66* | 5 | 0.3 | 1 | · | 1.1
COC(=O)C1N[C@@H]([C@@H](NC(=O)COc2ccccc2)C(=O)NCc2ccc(OC)cc2)SC1(C)C (stereo not given in full) | · | · | · | · | · | 0.56
CCC(CCC(=O)Nc1ccn(-c2ccccc2)n1)C(=O)O (stereo not given) | -21 | -22 | 1.2 | 1.2 | -0.46 | 0.42
CC1C/C(=N/NC(=O)c2cccc(F)c2)c2ccc(O)cc2C1 (stereo not given) | -60 | 51* | 1.6 | 0.5 | · | 0.5
CCOC(=O)C1CCN(S(=O)(=O)c2cccc(-c3cn4cc(C)ccc4n3)c2)CC1 | 30 | 52* | 0.7 | 0.5 | · | 2.1
